The source of these data is PubChem BioAssay (NCATS).

Results filed as inconclusive are left out. Active and inactive are the calls of the source. The call rests on the fitted dose curve; in most records, active means well fitted curve in the direction sought with a large enough effect; inconclusive means small, poorly fitted or top-dose-only effect, or another doubt; inactive means no such curve, though single readings can be large; an effect the other way counts as inactive or inconclusive.

A short description of assay [1]: Quantitative High-Throughput drug screen in 47 multiple myeloma cell lines against the NCATS MIPE library collection: KMS26_JCRB cell viability assay (AID 1918975). Further: nearly all actives have a fitted effect of over 45% in size. Summed up:
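We plated 500 myeloma cells per well, pinned in MIPE 4.0 compounds, and incubated for 48 hours at 37C. ATP was then quantified with CellTiter-Glo, with DMSO and media-only wells defining 100% and 0%.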

A short description of assay [2]: Quantitative High-Throughput drug screen in 47 multiple myeloma cell lines against the NCATS MIPE library collection: MMM1_PLB cell viability assay (AID 1918976). Further: nearly all actives have a fitted effect of over 35% in size. Summed up: (§1)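 500 cells/well per myeloma line exposed to pinned MIPE 4.0 compounds for 48 h at 37 °C, 5% CO2. Viability read as ATP by CellTiter-Glo luminescence, normalised to DMSO-only (100%) and media-only (0%) wells.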

A short description of assay [3]: Quantitative High-Throughput drug screen in 47 multiple myeloma cell lines against the NCATS MIPE library collection: MOLP8_DSMZ cell viability assay (AID 1918977). Further: nearly all actives have a fitted effect of over 45% in size. The essentials:
as §1

Assay [4] can be described thus: Quantitative High-Throughput drug screen in 47 multiple myeloma cell lines against the NCATS MIPE library collection: NCIH929_DSMZ cell viability assay (AID 1918978). Further: nearly all actives have a fitted effect of over 35% in size. Summed up:
as §1

Assay [5] is described as follows: Quantitative High-Throughput drug screen in 47 multiple myeloma cell lines against the NCATS MIPE library collection: OCIMY1_PLB cell viability assay (AID 1918979). Further: nearly all actives have a fitted effect of over 35% in size. The essentials: as §1
Assay [6] in a line: Quantitative High-Throughput drug screen in 47 multiple myeloma cell lines against the NCATS MIPE library collection: MM1S_ATCC cell viability assay (AID 1918980). Further: nearly all actives have a fitted effect of over 45% in size. The essentials: as §1
The nature of assay [7]: Quantitative High-Throughput drug screen in 47 multiple myeloma cell lines against the NCATS MIPE library collection: MM1R_ATCC cell viability assay (AID 1918981). Further: nearly all actives have a fitted effect of over 35% in size. The essentials: as §1
Assay [8] in a line: Quantitative High-Throughput drug screen in 47 multiple myeloma cell lines against the NCATS MIPE library collection: KMS28PE_JCRB cell viability assay (AID 1918983). Further: nearly all actives have a fitted effect of over 35% in size. Summed up: as §1
The nature of assay [9]: Quantitative High-Throughput drug screen in 47 multiple myeloma cell lines against the NCATS MIPE library collection: L363_DSMZ cell viability assay (AID 1918984). Further: nearly all actives have a fitted effect of over 40% in size. The essentials: as §1
The nature of assay [10]: Quantitative High-Throughput drug screen in 47 multiple myeloma cell lines against the NCATS MIPE library collection: LP1_DSMZ cell viability assay (AID 1918982). Further: nearly all actives have a fitted effect of over 35% in size. The essentials:
as §1
Potency means the concentration at half of the fitted maximal effect.

As to `O=C(Nc1ncc(-c2cc(C(F)F)nn2-c2c(Cl)cccc2Cl)s1)C1CC1`, the Potency in assay [1] was 2640 nM (active); in assay [2], 2640 nM (active); in assay [3] it was 2090 nM (active); in assay [4], 2640 nM (active); in assay [5], 743 nM (active); in [6] it was 1480 nM (active). Further, the Potency in assay [7] is 1320 nM (active); in [8], 935 nM (active); in [9] it was 235 nM (active).
Consider `C=C1C(=CC=C2CCC[C@]3(C)[C@@H]([C@H](C)C=C[C@H](C)C(C)C)CC[C@@H]23)C[C@@H](O)C[C@@H]1O`, for which the Potency in [1] is 2350 nM (active); in assay [2], 5900 nM (active); in assay [3] it was 7430 nM (active); in assay [4] it was 935 nM (active); in [5], 18700 nM (active); in [6], 83.3 nM (active). For the same compound, the results for the Potency in [7], in assay [8] and in [9] were 1660 nM (active), 13200 nM (active) and 264 nM (active), respectively.
`COc1ccc(OC)c(-c2nnc3ccc(-c4ccc(OC)c(O[C@@H]5CCOC5)c4)nn23)c1`: the Potency in assay [1] is 20900 nM (active); in assay [2], 11800 nM (active); in assay [3] it was 9350 nM (active); in assay [4], 9350 nM (active); in assay [5] it was 20900 nM (active); in assay [6], 7430 nM (active). The Potency in assay [7] was 8330 nM (active); in [10] it was 14800 nM (active); in assay [8], 14800 nM (active); in assay [9], 10500 nM (active).
`Cn1c2ccccc2c2c3c(c4c5ccccc5n(CCC#N)c4c21)CNC3=O`: the Potency in [1] was 14800 nM (active); in assay [2], 10500 nM (active); in assay [3] it was 10500 nM (active); in assay [4], 1870 nM (active); in assay [5] it was 14800 nM (active); in [6] it was 2090 nM (active). In addition, the Potency in assay [7] was 1660 nM (active); in assay [10] it was 14800 nM (active); in assay [8], 14800 nM (active); in [9], 209 nM (active).
Take `CC[C@H]1CN2CCc3cc(OC)c(OC)cc3[C@H]2C[C@@H]1C[C@@H]1NCCc2cc(OC)c(OC)cc21`: the Potency in assay [1] was 187 nM (active); in assay [2], 264 nM (active); in assay [3], 105 nM (active); in [4] it was 469 nM (active); in assay [5], 833 nM (active); in assay [6], 83.3 nM (active). In addition, the Potency in [7] is 187 nM (active); in assay [10] it was 332 nM (active); in assay [8], 296 nM (active); in [9] it was 59 nM (active).
In the case of `CC1(C)OC2=C(C(=O)c3ccccc3C2=O)[C@H](NCc2ccccc2)[C@H]1O`, the Potency is 5260 nM (active) in assay [1]; 2090 nM (active) in [2]; 2960 nM (active) in assay [3]; 2350 nM (active) in assay [4]; 4180 nM (active) in assay [5]; 2090 nM (active) in assay [6]. For the same compound, the Potency in assay [7] was 4180 nM (active); in assay [10], 4690 nM (active); in assay [8], 6620 nM (active); in assay [9], 2090 nM (active).
Consider `CC[C@@]1(O)C(=O)OCc2c1cc1n(c2=O)Cc2cc3cc(O)ccc3nc2-1`, for which the Potency in assay [1] was 5260 nM (active); in assay [2], 11800 nM (active); in [3], 662 nM (active); in [4], 296 nM (active); in assay [5], 1660 nM (active); in assay [6] it was 52.6 nM (active). In addition, the Potency in assay [7] is 66.2 nM (active); in assay [10], 2640 nM (active); in [8], 469 nM (active); in assay [9], 935 nM (active).
`CC1=C(CO)C(=O)O[C@@H]([C@@H](C)[C@H]2CC[C@H]3[C@@H]4C[C@H]5O[C@]56[C@@H](O)C=CC(=O)[C@]6(C)[C@@H]4CC[C@]23C)C1`: the Potency in [1] is 235 nM (active); in assay [2], 833 nM (active); in assay [3] it was 132 nM (active); in assay [4] it was 166 nM (active); in assay [5], 118 nM (active); in assay [6] it was 148 nM (active). For the same compound, the Potency was 132 nM (active) in assay [7], 187 nM (active) in assay [10] and 264 nM (active) in assay [8].
For the compound `CCC[C@H](NC(=O)C(C#N)=Cc1cccc(Br)n1)c1ccccc1`, the Potency was 1480 nM (active) in [1]; 2960 nM (active) in assay [2]; 1480 nM (active) in assay [3]; 1050 nM (active) in assay [4]; 6620 nM (active) in assay [5]; 7430 nM (active) in assay [6]. Also, the Potency in assay [7] is 1660 nM (active); in [10] it was 5260 nM (active); in assay [8], 2960 nM (active); in [9], 7430 nM (active).
Take `Cc1cc(Nc2cc(N3CCN(C)CC3)nc(C=Cc3ccccc3)n2)n[nH]1`: the Potency in assay [1] was 21500 nM (active); in assay [2], 30300 nM (active); in assay [3] it was 9590 nM (active); in [4], 6790 nM (active); in assay [5], 5400 nM (active); in [6], 17100 nM (active). The Potency in assay [7] and in assay [8] was 13600 nM (active) in each case.
As for `Cc1cc(N2CCOCC2)cc2[nH]c(-c3c(NC[C@@H](O)c4cccc(Cl)c4)cc[nH]c3=O)nc12`, the Potency in [1] is 526 nM (active); in assay [2], 166 nM (active); in assay [3], 11800 nM (active); in assay [4], 52.6 nM (active); in assay [5], 296 nM (active); in assay [6] it was 187 nM (active). Moreover, the Potency in assay [7] is 187 nM (active); in assay [8], 332 nM (active); in assay [9], 148 nM (active).
On to `CN1CCN(Cc2ccc(NC(=O)Nc3ccc(Oc4cc(NC(=O)C5CC5)ncn4)cc3)cc2C(F)(F)F)CC1`, for which the Potency in assay [1] is 418 nM (active); in assay [2] it was 372 nM (active); in assay [3], 332 nM (active); in assay [4], 132 nM (active); in [5], 1180 nM (active); in assay [6], 332 nM (active). The values for the Potency in assay [7], in assay [10] and in [8] were 332 nM (active), 372 nM (active) and 372 nM (active), respectively. For the same compound, the Potency result in assay [9] was “inactive”.
`COC(=O)[C@]12CCC(C)(C)C[C@@H]1[C@@H]1C(=O)C=C3[C@@]4(C)C=C(C#N)C(=O)C(C)(C)[C@@H]4CC[C@@]3(C)[C@]1(C)CC2`: the Potency in assay [1] was 209 nM (active); in assay [2], 1320 nM (active); in [3] it was 209 nM (active); in assay [4], 235 nM (active); in assay [5], 743 nM (active); in assay [6] it was 418 nM (active). Further, the Potency in assay [7] was 264 nM (active); in [10], 743 nM (active); in assay [8], 526 nM (active); in [9], 526 nM (active).
